Holding throughout (assay): PBM binding z-score (relative to random genomic background probes); higher = stronger binding; sequences stand for … in GC…GCGATTGACAGCGTAGAATGAAGG
The test system of assay [1] is FXR:RXRa (NR concentration 270 nM, RXRa partner concentration 90 nM). Summed up:
(§1)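 Custom Agilent 4×180K protein-binding microarrays carried double-stranded probes, each with a 34-nt variable region. These regions held direct-repeat seeds, single-nucleotide variants, half-site ablations and random human genomic background sequences. Ligand-free nuclear receptor dimers were incubated on the arrays for 1 h, antibodies against each partner (one per run) detected binding, and scanned fluorescence was regression-normalized. Binding z-scores take the random background probes as reference.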

For assay [2], the system named is LXRa:RXRa (NR concentration 270 nM, RXRa partner concentration 90 nM). The gist of the method: as §1
Assay [3] relates to LXRa homodimer (NR concentration 270 nM). The gist of the method: as §1
Assay [4] relates to LXRb:RXRa (NR concentration 270 nM, RXRa partner concentration 90 nM). Summed up:
as §1

For assay [5], the system named is LXRb homodimer (NR concentration 270 nM). Summed up: as §1
Assay [6] deals with PPARa:RXRa (NR concentration 270 nM, RXRa partner concentration 90 nM). Summed up:
as §1

In assay [7] the test system is PPARg:RXRa (NR concentration 180 nM, RXRa partner concentration 90 nM). Summed up: as §1
In assay [8] the test system is PPARg:RXRa 270nM:90nM, anti-RXR (NR concentration 270 nM, RXRa partner concentration 90 nM). The gist of the method: as §1
Assay [9] has as its system PPARg:RXRa 30nM:10nM, anti-RXR (NR concentration 30 nM, RXRa partner concentration 10 nM). The gist of the method: as §1
For assay [10], the system named is PPARg:RXRa 90nM:30nM, anti-RXR (NR concentration 90 nM, RXRa partner concentration 30 nM). The gist of the method: as §1

Turning to CCGACTGGGGCAGAAGGTTACCATAAGCCAGCCC, the PBM binding z-score was -0.0856 in assay [1]; 1.46 in assay [2]; -0.41 in assay [3]; 0.494 in assay [4]; -1.21 in assay [5]; 1.43 in [6]. Further, the PBM binding z-score in assay [7] amounted to 1.92; in assay [8], 3.09; in assay [9], 0.815; in assay [10], 2.15.
Regarding CCTTACGGGGCACTGACAGGTTATAGCATTTGGA, the PBM binding z-score was -0.345 in [1]; 0.0473 in [2]; -0.267 in assay [3]; 0.0491 in [4]; -0.831 in [5]; 0.455 in assay [6]. Also, the PBM binding z-score in assay [7] was 0.465; in assay [8] it was -0.156; in [9], -0.0268; in assay [10], -0.232.
CCTACTGGGCCATCGGGTCATTGATATCAACGTT: the PBM binding z-score is 1.37 in assay [1]; 1.03 in assay [2]; -0.0763 in assay [3]; 1.51 in assay [4]; -0.423 in assay [5]; 3.29 in [6]. The PBM binding z-score in assay [7] came out at 3.03; in assay [8], 4.12; in assay [9], 1.34; in assay [10], 3.22.
Consider CCGAGTGGGTTATGGGGCATTCAGGCAACGGTGA, for which the PBM binding z-score in assay [1] was 0.128; in assay [2] it was 0.155; in assay [3] it was -0.051; in assay [4], 0.764; in assay [5], -0.129; in assay [6], 1.74. The PBM binding z-score stood at 2.61 in assay [7], 3.77 in assay [8], 1.55 in [9] and 3.82 in [10].
As for CCTTACGTGTCACTCCAGGTTATAGCATCGGAGT, the PBM binding z-score in assay [1] amounted to 1.96; in [2], 5.55; in assay [3], 2.04; in assay [4] it was 1.89; in assay [5] it was 1.05; in [6] it was 0.862. Further, the PBM binding z-score is 0.466 in assay [7], 0.288 in assay [8], -0.302 in [9] and -0.0102 in [10].
Take CCGAGTAGGTTATGGGGCATTCCGGCAACGGTGA: the PBM binding z-score in assay [1] is 0.0637; in [2], 0.227; in assay [3] it was -0.224; in [4] it was 0.574; in [5], -0.279; in assay [6], 1.97. The PBM binding z-score was determined as 3.05 in assay [7], 4.51 in assay [8], 1.83 in assay [9] and 3.99 in assay [10].
Regarding AAATGTAGGTTATCGGGTCATTCAGTTTGCGCAT, the PBM binding z-score came to 3.38 in [1]; 3.09 in assay [2]; 1.81 in assay [3]; 2.9 in assay [4]; 0.806 in assay [5]; 5.21 in assay [6]. Further, the PBM binding z-score in [7] turned out to be 7.59; in assay [8] it was 6.43; in [9], 4.76; in assay [10] it was 6.15.
TCCGACAGGTGAAGGTAACTCAGGTACGCAGTCG: the PBM binding z-score in [1] is 0.658; in assay [2], 1.48; in assay [3] it was -0.467; in assay [4] it was 0.558; in [5] it was -0.785; in assay [6], 0.847. In addition, the PBM binding z-score in [7] worked out at 0.493; in [8], 1.09; in assay [9], 2.1; in assay [10], 1.34.
On to CCTCGCAGGCCAATCTGGGTCACTCAAGGCTTGA, for which the PBM binding z-score in assay [1] was 0.68; in assay [2], 1.48; in assay [3] it was -0.253; in [4], 0.914; in assay [5], -0.638; in assay [6] it was 3. The PBM binding z-score was 1.74 in assay [7], 2.28 in assay [8], -0.176 in assay [9] and 1.3 in assay [10].
Consider GCTATTAGTTGAAAGGGTAACCGAATGATTCTCG, for which the PBM binding z-score was -0.0135 in [1]; 0.398 in [2]; 0.254 in assay [3]; 0.557 in assay [4]; -0.148 in assay [5]; 1.63 in [6]. The PBM binding z-score was found to be 1.39 in assay [7], 3.38 in assay [8], 1.36 in assay [9] and 3.03 in assay [10].
In the case of ACAGACAGTTGAGTGAAGGTAACTCAGCTGGACG, the PBM binding z-score in assay [1] was 0.127; in [2] it was -0.141; in [3] it was -0.198; in [4] it was -0.473; in assay [5] it was -0.26; in [6], -0.127. For the same sequence, the PBM binding z-score in [7] is 0.557; in assay [8], -0.26; in [9], -0.0499; in assay [10], -0.284.
Turning to GATATAGGGTCAAGGCCAGAGTACGCGTATTGAT, the PBM binding z-score in assay [1] was found to be 7.01; in [2], 4.58; in assay [3], 0.271; in [4] it was 3.91; in [5], 0.188; in [6], 5.82. The PBM binding z-score in assay [7] is 6.29; in assay [8], 6.2; in assay [9] it was 3.04; in assay [10] it was 5.65.
